This passage reports Potency results from PubChem BioAssay (NCATS).

SMILES strings stand for the structures. Results filed as inconclusive are left out. Active and inactive are the calls of the source. Calls come from the whole dose curve; as a rule, active = well fitted curve in the direction sought with a large enough effect; inconclusive = small, poorly fitted or top-dose-only effect, or another doubt; inactive = no such curve, though single readings can be large; an effect the other way counts as inactive or inconclusive.

Test [1] is described as follows: Quantitative High-Throughput drug screen in 47 multiple myeloma cell lines against the NCATS MIPE library collection: FR4_PLB cell viability assay (AID 1918924; note: nearly all actives have a fitted effect of over 35% in size). The procedure, abridged:
(§1)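 Primary qHTS used for cherry-picking: cells at 500/well, library compounds for 48 h (37C, 5% CO2), luminescent ATP assay.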

A short description of test [2]: Quantitative High-Throughput drug screen in 47 multiple myeloma cell lines against the NCATS MIPE library collection: Delta47_JCRB cell viability assay (AID 1918925; note: nearly all actives have a fitted effect of over 45% in size). The essentials: (§2)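 qHTS of the MIPE 4.0 collection: 500 myeloma cells/well, 48 h drug exposure at 37C in 5% CO2, then CellTiter-Glo for 5 min at room temperature before luminescence reading.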
Test [3] can be described thus: Quantitative High-Throughput drug screen in 47 multiple myeloma cell lines against the NCATS MIPE library collection: EJM_DSMZ cell viability assay (AID 1918926; note: nearly all actives have a fitted effect of over 30% in size). The essentials: as §2
Test [4] can be described thus: Quantitative High-Throughput drug screen in 47 multiple myeloma cell lines against the NCATS MIPE library collection: ARP1_JJKsccF8 cell viability assay (AID 1918928; note: nearly all actives have a fitted effect of over 40% in size). The procedure, abridged:
(§3)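 Myeloma cells, 500 per well, were exposed to MIPE 4.0 drugs by pin transfer for 48 h at 37 °C, 5% CO2. Viability was read as ATP luminescence with CellTiter-Glo, normalised to DMSO-only (100%) and medium-only (0%) wells.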

Test [5] is described as follows: Quantitative High-Throughput drug screen in 47 multiple myeloma cell lines against the NCATS MIPE library collection: Karpas620_DSMZ cell viability assay (AID 1918959). Note: nearly all actives have a fitted effect of over 30% in size. The procedure, abridged: as §1
A short description of test [6]: Quantitative High-Throughput drug screen in 47 multiple myeloma cell lines against the NCATS MIPE library collection: KHM11_PLB cell viability assay (AID 1918962). Note: nearly all actives have a fitted effect of over 35% in size. The essentials: as §1
Test [7] can be described thus: Quantitative High-Throughput drug screen in 47 multiple myeloma cell lines against the NCATS MIPE library collection: JIM3_ECACC cell viability assay (AID 1918963; note: nearly all actives have a fitted effect of over 35% in size). The procedure, abridged:
as §1

Test [8] is described as follows: Quantitative High-Throughput drug screen in 47 multiple myeloma cell lines against the NCATS MIPE library collection: INA6_PLB cell viability assay (AID 1918965; note: nearly all actives have a fitted effect of over 55% in size). The procedure, abridged: (§4)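 We plated 500 myeloma cells per well, pinned in MIPE 4.0 compounds, and incubated for 48 hours at 37C. ATP was then quantified with CellTiter-Glo, with DMSO and media-only wells defining 100% and 0%.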

Test [9] is described as follows: Quantitative High-Throughput drug screen in 47 multiple myeloma cell lines against the NCATS MIPE library collection: AMO1_DSMZ cell viability assay (AID 1918927; note: nearly all actives have a fitted effect of over 30% in size). The procedure, abridged:
as §2

Test [10] is described as follows: Quantitative High-Throughput drug screen in 47 multiple myeloma cell lines against the NCATS MIPE library collection: ARD_JJKsccE7 cell viability assay (AID 1918929). The essentials: as §2
Test [11] in a line: Quantitative High-Throughput drug screen in 47 multiple myeloma cell lines against the NCATS MIPE library collection: KMM1_JCRB cell viability assay (AID 1918960). Note: nearly all actives have a fitted effect of over 30% in size. The procedure, abridged: as §3
Test [12] is described as follows: Quantitative High-Throughput drug screen in 47 multiple myeloma cell lines against the NCATS MIPE library collection: Karpas417_ECACC cell viability assay (AID 1918961). As to conditions: Karpas417 myeloma viability, CellTiter-Glo ATP luminescence, 48 h; viability (% of DMSO): at 45.8 µM (top of the series). The essentials: as §4
(Cellular ATP, detected with luciferase, serves as a proxy for viable cell number.)

Test [13] in a line: Quantitative High-Throughput drug screen in 47 multiple myeloma cell lines against the NCATS MIPE library collection: JIM1_ECACC cell viability assay (AID 1918964). The essentials:
as §2
Potency is the fitted concentration of half-maximal effect.

In the case of `CC=C(C)C(=O)O[C@H]1C(C)=C2[C@@H]3OC(=O)[C@@](C)(O)[C@@]3(O)[C@@H](OC(=O)CCC)C[C@](C)(OC(C)=O)[C@@H]2[C@@H]1OC(=O)CCCCCCC`, the Potency in test [1] is 26.4 nM (active); in [2] it was 235 nM (active); in [3], 37.2 nM (active); in [4], 29.6 nM (active); in [6] it was 332 nM (active); in [7], 264 nM (active). The Potency in [8] was 93.5 nM (active). Further, in test [5], the Potency result is “inactive”.
As to `COc1ccc2c(c1)CN(C)CC2c1ccc(Cl)c(Cl)c1` (stereo not given), the Potency in test [2] is 23500 nM (active); in test [3], 18700 nM (active); in test [9] it was 23500 nM (active); in [4], 20900 nM (active); in [10] it was 10500 nM (active); in test [5] it was 16600 nM (active). Also, the Potency in [11] was 14800 nM (active); in test [12], 14800 nM (active); in test [13] it was 7430 nM (active); in test [8], 23500 nM (active).
For the molecule `CC(C)(C)[C@]1(O)C[C@@H]2OC(=O)C[C@@]23C(=O)O[C@@H]2OC(=O)[C@H](O)C213` (stereo not given in full), the Potency result in [1], in test [3], in test [9], in test [4], in test [5] and in test [11] was “inactive” throughout. The Potency result in test [7] and in [8] was “inactive” each time. The Potency in test [13] was 33.2 nM (active).
Regarding `C[C@]12CC[C@H](O)CC1=CC[C@H]1[C@H]3CCC(=O)[C@@]3(C)CC[C@@H]12`, the Potency result in [1], in test [4] and in test [7] was “inactive” in each case. Besides, the Potency in test [9] is 18700 nM (active); in test [5] it was 16600 nM (active); in test [6], 14800 nM (active); in test [13], 418 nM (active).
Regarding `O=C1CCC[C@@H]2[C@H]3CCCN4CCC[C@@H](CN12)[C@@H]34`, the Potency result in test [2], in test [3], in test [5], in [7], in test [13] and in test [8] was “inactive” in each case.
As for `CC[C@H]1C=CC=CC[C@@H](C)[C@H](O)[C@@](C)(O)C(=O)[C@@H](C)[C@H](O)[C@@H](C)C(=O)[C@@H](C)[C@H](O)[C@@H](C)C=CC(=O)O[C@@H]2[C@@H](C)[C@H](CC1)O[C@]1(CC[C@H](C)[C@H](C[C@@H](C)O)O1)[C@H]2C`, the Potency was 1 nM (active) in test [2]; 5.9 nM (active) in [9]; 2.1 nM (active) in [4]; 1 nM (active) in test [10]; 1 nM (active) in [5]; 1 nM (active) in [13]. In addition, the Potency in test [8] was 13.2 nM (active).
With `CC(O)=C(C#N)C(=O)Nc1cc(Br)ccc1Br`, the Potency entry in test [2], in [11] and in test [7] was “inactive” in each case. In addition, the Potency is 7430 nM (active) in test [3] and 5260 nM (active) in test [5].
For the molecule `COc1ccc(CC2NCCc3cc(OC)c(OC)cc32)cc1OC` (stereo not given), the Potency entry in [1], in test [2], in test [3], in [10], in [5] and in [11] was “inactive” throughout. In addition, the Potency result in [12] and in test [7] was “inactive” in each case.
For `N#C[C@H](O[C@@H]1O[C@H](CO[C@@H]2O[C@H](CO)[C@H](O)[C@H](O)[C@H]2O)[C@H](O)[C@H](O)[C@H]1O)c1ccccc1`, the Potency in [1] was 20900 nM (active); in test [2], 18700 nM (active); in [5], 9350 nM (active); in [6] it was 23500 nM (active); in [7] it was 20900 nM (active); in [8], 13200 nM (active).
With `C=CCON=C(C[C@H]1O[C@@H]2O[C@]3(C)CC[C@@H]4[C@H](C)CC[C@@H]([C@H]1C)[C@@]24OO3)[C@H]1O[C@@H]2O[C@]3(C)CC[C@H]4[C@H](C)CC[C@@H]([C@@H]1C)[C@@]24OO3`, the Potency in test [2] was 372 nM (active); in test [3], 148 nM (active); in test [9], 118 nM (active); in test [4] it was 20.9 nM (active); in test [10], 132 nM (active); in test [12] it was 148 nM (active). Further, the Potency in [6] is 418 nM (active); in [7] it was 372 nM (active); in test [8], 469 nM (active).
In the case of `Cc1c(N)nc([C@H](CC(N)=O)NC[C@@H](N)C(N)=O)nc1C(=O)N[C@H](C(=O)N[C@@H](C)[C@H](O)[C@@H](C)C(=O)N[C@@H](C(=O)NCCc1nc(-c2nc(C(=O)NCCC[S+](C)C)cs2)cs1)[C@@H](C)O)C(O[C@H]1O[C@H](CO)[C@H](O)[C@@H](O)[C@@H]1O[C@H]1O[C@H](CO)[C@@H](O)[C@H](OC(N)=O)[C@H]1O)c1cnc[nH]1` (stereo not given in full), in test [1], the Potency entry was “inactive”. For the same molecule, the Potency in test [2] was 469 nM (active); in [9], 296 nM (active); in test [11], 418 nM (active).
`C[C@@H]1[C@H](O)[C@@H](C)C=CC=CCCC=CC=CC=CC=C[C@H](O[C@H]2O[C@@H](C)[C@H](O)[C@@H](N)[C@@H]2O)CC2O[C@](O)(C[C@@H](O)[C@H](O)CC[C@@H](O)C[C@@H](O)C[C@@H](O)CC(=O)O[C@H]1C)C[C@H](O)[C@H]2C(=O)O`: the Potency result in [1], in test [3], in test [9], in test [4], in test [5] and in [11] was “inactive” in each case. For the same molecule, the Potency entry in [7] and in test [13] was “inactive” in each case.
With `c1cc2c(cc1[C@H]1OC[C@H]3[C@H]1CO[C@H]3c1ccc3c(c1)OCO3)OCO2`, the Potency result in test [1], in [2], in test [9], in test [10], in test [5] and in test [7] was “inactive” throughout. For the same molecule, in test [8], the Potency entry was “inactive”.
For `CC(=O)O[C@@]12CO[C@H]1C[C@H](O)[C@@]1(C)C(=O)[C@H](O)C3=C(C)[C@@H](O)C[C@@](O)([C@@H](OC(=O)c4ccccc4)[C@@H]21)C3(C)C`, the Potency was 1050 nM (active) in [1]; 3320 nM (active) in [3]; 2640 nM (active) in test [4]; 2090 nM (active) in test [10]; 1180 nM (active) in test [11]; 1050 nM (active) in test [7]. Moreover, the Potency in test [8] was 1480 nM (active).
Consider `C[C@H]([C@H](O)CCC(C)(C)O)[C@H]1CC[C@@]2(O)C3=CC(=O)[C@@H]4C[C@@H](O)[C@@H](O)C[C@]4(C)[C@@H]3CC[C@]12C`, for which the Potency entry in test [1], in [2], in test [3], in test [10], in test [5] and in [11] was “inactive” in each case. In addition, the Potency entry in [6], in test [7] and in test [8] was “inactive” in each case.
